A selection: hits, their analogues and other compounds. The true share with any hit is near 3.6%.
VHR inh abs = VHR1 phosphatase inhibitors, primary screen, biochemical, absorbance, uHTS. Dual specificity protein phosphatase 3 (Homo sapiens), P51452. recombinant VHR phosphatase, pNPP absorbance. inhibition, % at 13.3 µM. hit rate 0.52% among 290,000. AID 1654, 2009; in the data active = inhibition above about 50%
Target sequence (P51452 whole entry, looked up): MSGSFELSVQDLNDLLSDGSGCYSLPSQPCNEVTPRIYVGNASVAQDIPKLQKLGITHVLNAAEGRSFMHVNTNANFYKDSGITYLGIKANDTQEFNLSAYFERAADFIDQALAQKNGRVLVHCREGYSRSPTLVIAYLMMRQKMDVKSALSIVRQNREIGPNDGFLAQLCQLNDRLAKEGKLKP
GDH-TPI inh = GDH-TPI coupling enzyme inhibitors, primary screen, artefact control for M. tuberculosis FBA inhibitor project, biochemical, absorbance, full deck | GDH-TPI coupled enzyme counterscreen, NADH absorbance | inhibition, % at 4.8 µM | hit rate 1.2% among 360,000 | AID 588335, 2011; in the data active = inhibition above about 30%;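 note: 0% = DMSO wells and 100% = wells lacking the enzyme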
Mtb FBA inh = Mtb FBA enzyme inhibitors, primary screen, biochemical, fluorescence, strain H37Rv | purified M. tuberculosis FBA, fluorescence read-out | hit rate 2.3% among 360,000 | inhibition, % at 1 µM; in the data active = inhibition above about 27%;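 note: 0% = vehicle and 100% = reference inhibitor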
Target sequence (P9WQA3 whole entry, looked up): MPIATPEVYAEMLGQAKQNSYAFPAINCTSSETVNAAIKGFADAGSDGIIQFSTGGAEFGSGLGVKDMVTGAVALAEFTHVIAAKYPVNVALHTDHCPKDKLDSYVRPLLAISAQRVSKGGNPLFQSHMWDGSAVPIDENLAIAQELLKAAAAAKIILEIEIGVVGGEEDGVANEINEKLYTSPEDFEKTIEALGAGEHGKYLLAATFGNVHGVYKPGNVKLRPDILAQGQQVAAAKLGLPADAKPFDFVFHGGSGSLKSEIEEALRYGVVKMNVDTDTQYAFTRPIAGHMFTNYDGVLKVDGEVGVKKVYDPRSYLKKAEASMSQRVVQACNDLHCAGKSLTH
Mtb bLac sens = beta-lactam sensitization of Mtb H37Rv, H37Rv | M. tuberculosis H37Rv growth with meropenem, percent inhibition | inhibition, % at 25 µM | hit rate 0.27% among 330,000 | AID 434955, 2010; call rule not given here;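 note: growth measured after seven days incubation then overnight dye step; 0% = bacteria only wells and 100% = bacteria with antibiotic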
Mtb hypoxia inh = PubChem AID 1159583. M. tuberculosis hypoxia-regulated fluorescent reporter, fluorescence. hit rate 0.1% among 300,000. fluorescence inhibition, % (concentration not given with the values); in the data active = fluorescence inhibition mostly above about 23%, no sharp cut-off; inactive = mostly below about 17%
* marks the source's active call; other numbers are inactive results; ? = inconclusive; . = no result given; + = active, no number.

SMILES	VHR inh abs	GDH-TPI inh	Mtb FBA inh	Mtb bLac sens	Mtb hypoxia inh
COCCn1c(-c2ccc(OC(F)(F)C(F)C(F)(F)F)cc2)nc2c1c(=O)[nH]c(=O)n2CC(C)C (stereo unspecified)	-7	-7	12	98	-2
COc1ccc2oc(=Nc3cc(F)ccc3F)c(C(N)=O)cc2c1	1	5	21	6	10
COc1ccc(OC)c(N=c2oc3cc(O)ccc3cc2C(N)=O)c1	17	9	116*	1	0
COc1ccc(OC)c(C(C(=O)NC2CCCCC2)N(C(=O)c2snc(C(N)=O)c2N)c2ccccc2OC)c1 (stereo unspecified)	-35	26	115*	3	.
Cc1ccccc1-n1c(C)nc2sccc2c1=O	13	1	1	-7	3
CCN1C(=O)C2C(c3ccc(-c4ccc5c(c4)OCO5)cc3)N[C@@](Cc3ccccc3)(C(=O)OC)C2C1=O (stereo partly specified)	.	.	.	.	12
CCCn1c(=O)c(C(=O)NCCc2ccccc2)c(O)c2ccccc21	54*	9	1	6	1
COc1ccc(CCNC(=O)c2cc(-c3ccccn3)nc3ccccc23)cc1	.	2	-2	0	30*
O=C(CCC1CCCC1)N1CCN(C(=O)c2ccco2)CC1	3	9	135*	-5	.
O=C(NCCCN1CCOCC1)/C(=C/c1ccc(-c2cccc([N+](=O)[O-])c2)o1)NC(=O)c1ccccc1	.	40*	-4	.	.
COc1cc(/C=N/NC(=O)c2cnn3c(C)cc(-c4ccccc4)nc23)ccc1O	27	37*	-2	1	.
COc1ccc(-n2c(/C=C(\C)O)nc(=O)c3c(C)cc(C)nc32)cc1	10	59*	6	27	-2
N#Cc1ccc(C23CC4(C2)C(CN(CC2CCCCC2)C4c2ccccc2)C3c2ccc(C(F)(F)F)cc2)cc1 (stereo unspecified)	.	.	.	.	-16
COC(=O)C1=C(c2cccc3c2S(=O)(=O)c2ccccc2-3)CC2CCC1N2C(=O)N1CCc2cc(OC)c(OC)cc2C1 (stereo unspecified)	.	.	.	.	-4
COc1ccc2[nH]c(C(=O)NN=Cc3ccc(O)cc3O)cc2c1	.	.	.	.	7
CCOC(=O)C1CCN(c2c(Nc3ccc4c(c3)OCCO4)c(=O)c2=O)CC1	47	11	-1	-4	7
CCOC(=O)c1c(NC(=O)c2c(N)n(CCCOC)c3nc4ccccc4nc23)sc2c1CCCC2	-4	1	-3	2	-5
COc1ccc(C=C2Oc3ccccc3C2=O)cc1	.	.	.	.	20
COc1ccc(/C=N/N=C2/NC(=O)C(CC(=O)NC(N)=O)S2)cc1 (stereo unspecified)	22	26	1	-4	.
Cc1c(O)ccc(C(=O)COc2ccc(F)cc2)c1O	26	32*	-2	-4	9
CCn1c(SCc2c(Cl)cccc2Cl)nc2nc3c(cc2c1=O)CCCC3	.	-1	2	8	10
COc1cc(C=NNC(=O)c2nonc2N)c(OC)cc1Br	.	.	.	.	5
CCCC(O)=C1C(=O)CCCC1=NCCCCCC(=O)O	.	.	.	.	-21
CCOC(=O)c1nnn2c1nc(N1CCOCC1)c1ccccc12	-3	13	2	0	2
COc1ccc(NC(=O)/C(=C\c2ccc(F)cc2)NC(=O)c2ccco2)cc1	56*	12	-3	4	-8
SMILES	VHR inh abs	GDH-TPI inh	Mtb FBA inh	Mtb bLac sens	Mtb hypoxia inh
O=C(NCCNc1ccc(Cl)cc1[N+](=O)[O-])c1ccccc1F	9	-6	-5	-10	8
COc1ccc(CC(=O)Oc2cc(C)ccc2C)cc1	58*	-2	2	-2	-1
CCc1ccc(OCC(=O)NN=C(C)c2ccc(O)cc2O)cc1	.	.	.	.	9
C=CCn1c(N)c(C(=O)OCCC)c2nc3ccccc3nc21	12	17	175*	-6	2
CCN(CCCNC(=O)c1c(C)cc(=O)oc1C)c1ccccc1	2	36*	1	.	14
Cc1cccc2[nH]c(-c3ccc(NC(=O)c4ccco4)cc3)nc12	6	58*	-2	-6	1
CCOC(=O)c1cn2nc(Oc3ccccc3)ccc2n1	-6	-5	6	-7	-10
COc1cc(C=Nc2oc(-c3ccccc3)cc2C#N)ccc1O	.	.	.	.	-4
CN(C)c1ccc(/C=C2/C(=N\O)C3CCN2CC3)cc1	4	52*	1	10	.
Cc1cc2nc(C)n(CCCNC(=O)Nc3ccc(C#N)cc3)c2cc1C	47	-15	-2	-2	.
Cc1ccc(NCC(=O)NN=Cc2ccc(-c3cccc(C(F)(F)F)c3)o2)cc1	.	.	.	.	4
Cc1ccccc1CC(=O)Nc1ccc2c(c1)c(=O)n(C)n2-c1cccs1	.	0	1	.	.
CC=C(C)C(=O)Nc1cccc(C2=NOC3(C2)CC(C(N)=O)N(C(=O)CC(c2ccccc2)c2ccccc2)C3)c1 (stereo unspecified)	.	.	.	.	1
CCCC=C(CCC)C(NP(=O)(c1ccccc1)c1ccccc1)c1ccccc1 (stereo unspecified)	.	.	.	.	3
COc1ccc(-c2cc3ncnc(Cl)c3s2)cc1	31	16	+	51	.
CCC(=O)N1N=C(c2cccs2)CC1c1ccco1 (stereo unspecified)	4	2	3	0	5
O=C(Nc1ccc(-c2nnc(-c3ccco3)o2)cc1)C(c1ccccc1)c1ccccc1	14	19	7	-11	-2
COc1cccc(C=NNC(=O)CNC(=O)c2cccnc2)c1O	.	.	.	.	7
COCc1cc(C)n(CC(=O)Nc2ccc(Cl)cc2Cl)c(=O)c1C#N	6	31	122*	-2	.
O=c1nc(/C=C/c2ccc(Cl)cc2Cl)cc(C(F)(F)F)[nH]1	25	41*	2	68	9
CCN(CC)c1ccc(C(=O)c2ccccc2C(=O)O)c(O)c1	1	42*	-6	-3	-5
O=C(NCC1CC1)c1ccc2c3n(nc2c1)-c1ccc(Cl)cc1CO3	.	0	1	29	9
COc1cc(Br)cc(C=NNC(=O)Cc2ccccc2)c1O	.	.	.	.	10
CC(=NNC(=O)COc1ccccc1[N+](=O)[O-])c1cccs1	.	.	.	.	0
CC(NC(=O)COc1ccc(C=NNC(=O)CO)cc1)c1ccccc1 (stereo unspecified)	.	.	.	.	7
COc1ccc(-c2cc(=O)[nH]c3ccccc23)cc1	.	7	19	3	-5
CC(C)CC(NC(=O)c1[nH]cnc1C(=O)NC(C)C(=O)OC(C)(C)C)C(=O)OCc1ccccc1 (stereo unspecified)	.	.	.	.	11
O=C(CSc1n[nH]c(=O)[nH]c1=O)N/N=C/C=C/c1ccccc1	19	43*	-1	-3	.

From PubChem BioAssay
